# The campaign covered roughly 1,200 compounds. About 85 (7%) were called active. Where a call stands in place of a potency, no number is given. Calls follow the shape of the full dose curve. This excerpt belongs to a sample that is enriched for actives.
# Molecular target: Beta-2 adrenergic receptor (Homo sapiens) (UniProt P07550)
# Assay: qHTS assay of beta-arrestin-biased ligands of beta2-adrenergic receptor: Hit Validation with GloSensor
# Settings: W9-Glo22F cells, GloSensor cAMP luminescence, beta2AR agonism; activation: at 46.1 µM (top of the series)
# Summary of the method: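 Luminescence measured 10 min after GloSensor reagent addition at room temperature. Preceded by compound pinning onto W9-Glo22F cells that had been cultured overnight at 37 deg C under 5% CO2.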
# Potency is read from the fitted curve at half-maximal effect.
# Sequence of Beta-2 adrenergic receptor (Homo sapiens) (P07550 whole entry, looked up): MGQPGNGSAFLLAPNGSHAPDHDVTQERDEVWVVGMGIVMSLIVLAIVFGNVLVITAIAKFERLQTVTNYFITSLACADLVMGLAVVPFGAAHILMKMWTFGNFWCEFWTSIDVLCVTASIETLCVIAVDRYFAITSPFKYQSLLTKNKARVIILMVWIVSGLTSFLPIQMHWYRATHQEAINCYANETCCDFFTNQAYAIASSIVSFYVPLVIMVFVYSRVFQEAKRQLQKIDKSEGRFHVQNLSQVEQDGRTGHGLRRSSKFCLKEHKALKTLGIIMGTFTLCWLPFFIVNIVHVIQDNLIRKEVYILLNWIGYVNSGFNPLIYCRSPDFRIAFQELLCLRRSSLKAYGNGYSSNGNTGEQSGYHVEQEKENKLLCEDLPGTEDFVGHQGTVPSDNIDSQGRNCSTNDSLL
row,Structure (SMILES),Potency
1,COc1ccccc1NS(=O)(=O)c1cc(NC(=O)CNC(=O)c2ccc(C)s2)ccc1Cl,inactive
2,COc1ccc(NC(=S)Nc2cccc(C)n2)cc1,inactive
3,CCNc1nc(NCC)nc(N/N=C/c2ccc(N(C)C)cc2)n1,inactive
4,O=C(/C=C/c1ccccc1)Oc1cccc2cccnc12,inactive
5,CCNc1nc(NCC)nc(-n2nc(C)cc2C)n1,inactive
6,COc1cc(/C(C)=N/NC(=S)NC(C)C)cc(OC)c1OC,18.4 µM (active)
7,CCN1CCN(C(=S)NC(=O)c2cccc(Br)c2)CC1,inactive
8,CN(C)/C=C/C(=O)c1ccc(F)cc1,inactive
9,S=C(Nc1nc2c(s1)CCCC2)NC1CC1,inactive
10,COc1ccc(C2CC(O)(c3ccccc3)Oc3cc(OC)c(OC)c(OC)c32)cc1 (stereo not given),inactive
11,N#C/C(=C\c1ccc(Cl)cc1)c1nc2ccccc2o1,inactive
12,CCC(Sc1nc(C)cc(=O)[nH]1)C(=O)Nc1nc2c(s1)CCCC2 (stereo not given),inactive
13,Cn1c(-c2csc(-c3ccccc3)n2)n[nH]c1=S,20.6 µM (active)
14,C=CCn1nc([N+](=O)[O-])nc1Sc1cccc2cccnc12,inactive
15,O=c1c2cn[nH]c2nc(SCc2ccccc2F)n1-c1ccc(Br)cc1,inactive
16,CC(C)N(Cc1cc2ccccc2[nH]c1=O)C(=O)C1CCCCC1,inactive
17,CC(C)Oc1ccc(/C=N/NC(N)=S)cc1,inactive
18,COc1ccccc1N=NC1C(=O)N(C(N)=S)N=C1C (stereo not given),inactive
19,COc1ccc(C(C)NC(=O)c2ccc(Br)cc2)cc1OC (stereo not given),inactive
20,COc1ccc(C(=O)C2CCCN(C/C=C/c3ccccc3OC)C2)c(OC)c1 (stereo not given),18.4 µM (active)
21,CCOC(=O)C1=C(C)N(c2ccc(C)cc2)C(=O)/C1=C\c1ccc(O)c(OC)c1,18.4 µM (active)
22,CC1(C)CC(C)(c2ccc(O)cc2O)N(c2cccc(Cl)c2)C(=S)N1 (stereo not given),inactive

row,Structure (SMILES),Potency
1,CC1CCC(NC(=O)c2ccc(S(C)(=O)=O)cc2)CC1 (stereo not given),29.1 µM (active)
2,COc1cc(/C=N/Nc2ccc(F)cc2F)cc(OC)c1O,inactive
3,COc1cccc(C(=O)C2CCCN(Cc3cccc(-n4nc(C)cc4C)c3)C2)c1 (stereo not given),inactive
4,NC(=S)N/N=C1\CC(c2ccc3c(c2)OCCCO3)Oc2ccc(F)cc21 (stereo not given),11.6 µM (active)
5,CCOC(=O)C1=C(C)N(c2ccc(OC)cc2)C(=O)/C1=C\c1ccc(O)c(OCC)c1,inactive
6,COc1ccccc1NS(=O)(=O)c1ccc(NC(=O)Cc2cccs2)cc1,32.6 µM (active)
7,Cn1c(CNC(=O)c2ccccc2F)nnc1SCC(=O)c1ccccc1,inactive
8,S=c1nc(-c2ccccc2)[nH]c2ccccc12,32.6 µM (active)
9,CCC(C)NC(=O)C1CCN(S(=O)(=O)N2CCC3(CC2)OCCO3)CC1 (stereo not given),inactive
10,O=C(CNC(=O)C(c1ccccc1)c1ccccc1)N/N=C\c1cccc(O)c1,inactive
11,C[C@@H](NC(=O)c1coc(=O)c(Br)c1)c1ccccc1,inactive
12,CNC(=S)N/N=C1\CC(c2ccccc2)Oc2ccccc21 (stereo not given),inactive
13,CCC(C(=O)Nc1cc(C)nn1-c1nc(C)cc(C)n1)c1ccccc1 (stereo not given),18.4 µM (active)
14,CCCCCC1CC(/C(C)=N/NC(N)=O)OC1=O (stereo not given),29.1 µM (active)
15,c1ccc(CCNc2nc(-c3ccccn3)cs2)cc1,inactive
16,COc1ccc(OCCCC(=O)Nc2nc(-c3ccccn3)cs2)cc1,inactive
17,Cc1ccc(S(=O)(=O)N2CCN(C(C)C(=O)NCC(C)c3ccccc3)CC2)cc1 (stereo not given),inactive
18,CC1=NN(C(N)=S)C(=O)C1N=Nc1ccc(F)cc1 (stereo not given),inactive
19,CCOC(=O)N1C/C(=C\c2ccccc2)C(=O)/C(=C/c2ccccc2)C1,inactive
20,NS(=O)(=O)c1ccc(CCNC(=O)CSc2ccc(Cl)cc2)cc1,inactive
21,COc1ccc(NC(=S)NC(=O)c2ccc3c(c2)OCCO3)cc1,inactive
22,CCCC(=O)NC(=S)Nc1ccc(Cl)cn1,inactive

row,Structure (SMILES),Potency
1,COc1cc(CNc2ccc(O)cc2)cc(Br)c1OCc1ccccc1,14.6 µM (active)
2,CNc1cc(C)nc(-n2nc(C)cc2C)n1,inactive
3,Cc1ccc(/C=C2/C(=O)N(c3ccccc3)C(=S)N2C)o1,inactive
4,CO/C=C\C=C/c1nnn(-c2ccc(Cl)cc2)n1,inactive
5,N#C/C(=C\c1cccc(O)c1)c1nc2ccccc2o1,6.51 µM (active)
6,COc1c(O)cc(O)c2c(=O)cc(-c3ccccc3)oc12,inactive
7,CCCC1(C(=O)OCC)NC(c2ccc(OC)cc2OC)C2C(=O)N(c3ccc4c(c3)OCCO4)C(=O)C21 (stereo not given),inactive
8,O=C(Nc1ccc(Cl)cc1)/C(=C/c1cccc(O)c1)c1nc2ccccc2s1,inactive
9,CCCC(=O)N(c1ccc(F)cc1)C1C=CS(=O)(=O)C1 (stereo not given),inactive
10,COc1ccc(NC(=O)C(=O)NCC(c2ccco2)N2CCc3ccccc32)cc1 (stereo not given),inactive
11,COc1cccc(C2CC3(CC(C)(C)NC(=S)N3)Oc3cc(O)ccc32)c1 (stereo not given),inactive
12,CC(NCCc1ccc(O)cc1)C(O)c1ccc(O)cc1 (stereo not given),0.0116 µM (active)
13,O=C1c2ccccc2-c2onc3ccc(Oc4ccccc4)c1c23,13 µM (active)
14,Cc1cc(C)n(-c2nc(NC(C)(C)C)nc(NC(C)(C)C)n2)n1,inactive
15,CCc1cc2c(SCC(=O)Nc3ccc(Cl)cn3)ncnc2s1,inactive
16,O=C(Nc1ccc(Nc2ccccc2)cc1)c1cc([N+](=O)[O-])ccc1Cl,inactive
17,CC(CCc1ccccc1)NCC(O)c1cccc([N+](=O)[O-])c1 (stereo not given),0.0206 µM (active)
18,COc1ccc(-c2c(-c3ccccc3)c(C(=O)C(=O)NCCCN(C)C)n3ccc4cc(OC)c(OC)cc4c23)cc1OC,inactive
19,CN(C)C(=S)Nc1nc2ccccc2s1,inactive
20,COc1ccccc1N1CCN(C(=O)c2cc3ccccc3[nH]2)CC1,inactive
21,Fc1ccccc1/C=N/n1cc(-c2ccccc2)[nH]c1=S,inactive
22,COc1ccc(/C(C)=N/Nc2nc3ccccc3nc2C)cc1OC,25.9 µM (active)

row,Structure (SMILES),Potency
1,O=C1C=CC(O)(c2cc(=O)c3c(O)cc(O)cc3o2)C=C1,inactive
2,C=CCn1c(CCn2c3ccccc3c3ccccc32)n[nH]c1=S,inactive
3,CC(=C/c1ccccc1)/C=N/n1c(C)n[nH]c1=S,25.9 µM (active)
4,COc1ccc2cc1Oc1ccc(cc1)C[C@H]1c3cc(c(OC)cc3CCN1C)Oc1c(O)c(OC)cc3c1[C@H](C2)N(C)CC3,inactive
5,Oc1ccc(NCc2cccs2)cc1,inactive
6,COc1ccc(C(=O)C2CCCN(Cc3cnc(N4CCCC4)s3)C2)cc1OC (stereo not given),inactive
7,O=[N+]([O-])c1cc(Cl)c(O)c2ncccc12,inactive
8,O=c1[nH]c(CSc2cccc[n+]2[O-])nc2ccccc12,inactive
9,Cn1c(O)c(/C=N/NC(=O)c2cc3ccccc3cc2O)c2ccccc21,inactive
10,COc1cc2c(cc1OC)C(c1cc3ccccc3oc1=O)=NC(C)(C)C2,23.1 µM (active)
11,C#CCn1c(=NC(=O)CSC(C)=O)sc2cc(F)ccc21,inactive
12,Oc1ccc(NCc2cccc(OCc3ccccc3)c2)cc1,inactive
13,CC(=O)Nc1ccc(Nc2cc(C)nc3c(-c4ccccc4)c(C)nn23)cc1,inactive
14,COc1cc([N+](=O)[O-])c2nccnc2c1,16.4 µM (active)
15,CCc1ccc(CNc2ccc(O)cc2)cc1,inactive
16,Cc1ccc(S(=O)(=O)N(Cc2ccc(Cl)cc2)c2ccccc2C(=O)NCc2ccco2)cc1,inactive
17,CC(=O)c1cccc(CN2CCN(CCC(C)C)C(CCO)C2)c1 (stereo not given),inactive
18,S=c1[nH]nc(-c2ccccc2)n1C1C=CCCC1 (stereo not given),inactive
19,Cc1ccc(NC(=S)NC(NC(=O)c2ccccc2)C(Cl)(Cl)Cl)c(C)c1 (stereo not given),inactive
20,COc1cc(OC)c(NS(=O)(=O)c2cc(C(=O)OC(C)C(=O)NC3CC3)c(Cl)cc2Cl)cc1Cl (stereo not given),inactive
21,C/C(=N\NC(=S)NC1CCCCC1)c1ccc(O)cc1,6.51 µM (active)
22,O=C(CS(=O)(=O)c1ccccc1)Nc1nc2ccccc2s1,inactive

row,Structure (SMILES),Potency
1,CN(C)CCCn1c(SCC(=O)Nc2nccs2)nnc1-c1ccncc1,inactive
2,C=C(C)c1cccc(C(C)(C)NC(=O)NC2CCN(Cc3ccccc3)CC2)c1,inactive
3,CS/C(N)=N/N=C/c1cc(C)ccc1O,inactive
4,CC(=O)Nc1ccc(NC(=O)Cn2nc(C(=O)Nc3ccc(C)cc3)ccc2=O)cc1,inactive
5,COc1cccc([C@@H]2Oc3ccc(Br)cc3C(=O)[C@H]2OC(=O)NC2CCCC2)c1,inactive
6,O=C(C[C@H]1C[C@H](C(=O)N2CCCCC2)[C@@]2(CCc3ccccc3)c3[nH]c4cc(-c5ccco5)ccc4c3CCN2C1=O)NCCC1=CCCCC1,inactive
7,CCOC(=O)NC(=S)Nc1ccc(C(C)(C)C)cc1,inactive
8,Cc1ccc(NC(=S)NC(NC(=O)c2ccco2)C(Cl)(Cl)Cl)cc1 (stereo not given),inactive
9,Cc1nc(SCC(=O)N2CCOCC2)c2c3c(sc2n1)CCC3,inactive
10,C/C(=N/NC(=O)c1ccoc1C)c1ccc(NC(=O)C2CCCC2)cc1,inactive
11,N#C/C(=C\c1ccncc1)c1nc2ccccc2o1,inactive
12,COc1ccc(/C=N/Nc2nncc3ccccc23)c(OC)c1,inactive
13,c1coc(CNc2nc3nonc3nc2NCc2ccco2)c1,inactive
14,C[C@H](NC(=O)c1ccccc1)C(=O)Nc1nc(-c2ccccn2)cs1,inactive
15,CC(/C=C/c1ccccc1)=N\NC(N)=S,inactive
16,COc1cnc(-c2ccccn2)nc1Sc1ccccc1Cl,inactive
17,C=CCNC(=S)N/N=C(\C)c1cccc(NC(C)=O)c1,23.1 µM (active)
18,CCNc1nc(NCC)nc(N(C)/N=C/c2ccco2)n1,20.6 µM (active)
19,S=c1[nH]c2cc(-c3ccccc3)ccc2o1,inactive
20,Cc1nc2ccc(NC(=O)CS(=O)(=O)c3ccc(F)cc3)cc2s1,inactive
21,NC(=S)N/N=C/c1ccc(-c2cccc([N+](=O)[O-])c2)o1,20.6 µM (active)
22,COc1ccc2c(C)nc(Nc3nc(C)cc(C)n3)nc2c1,inactive
